Methyltransferases = Primary Screen for Target Class Profiling of Small Molecule Inhibitors of Methyltransferases; actives 3.9% (n = 25,000); purified enzyme, MTase-Glo SAH luminescence; hits give low values; AID 1745853, 2022; calls only at 40 µM; call rule not given here
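Each enzyme was reacted with SAM and its substrate, with compounds tested once at 40 uM; SAH formed was read by MTase-Glo luminescence.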
* = called active by the depositor; i = inactive; + = active, no number; ! = repeats disagree. This is one part of a sample in which hits are shown more often than they occur. % is scaled to controls: 0 for no effect and ±100 for the full control effect.

SMILES | Methyltransferases
Cc1cccc(NC(=O)N2Cc3ccccc3-n3cccc3C2C)c1C (stereo not drawn) | i
C[C@H]1CCC[C@H](O)CCC/C=C/c2cc(O)cc(O)c2C(=O)O1 | +
CCOc1ccccc1NC(=O)N1Cc2ccccc2-n2cccc2C1c1ccccc1 (stereo not drawn) | i
COc1ccc(C2c3cccn3-c3ccccc3CN2C(=O)NCCC(C)C)cc1OC (stereo not drawn) | i
CCOc1ccc(NC(=O)N2Cc3ccccc3-n3cccc3C2c2ccccc2Cl)cc1 (stereo not drawn) | i
COC(=O)CCNC(=O)N1Cc2ccccc2-n2cccc2C1c1ccc(SC)cc1 (stereo not drawn) | i
CCc1ccc(C2c3cccn3-c3ccccc3CN2C(=O)Nc2ccccc2C(=O)OC)cc1 (stereo not drawn) | i
CCOc1ccccc1NC(=O)N1Cc2ccccc2-n2cccc2C1c1ccc(SC)cc1 (stereo not drawn) | i
O=C(Nc1ccccc1F)N1Cc2ccccc2-n2cccc2C1c1cccc(Cl)c1 (stereo not drawn) | i
Oc1ccc2c(c1)C13CCCC[C@H]1[C@@H](C2)N(CC1CCC1)CC3 | +
C/C=C(\C)C(=O)OC1CC2C(CC=C3CC(OC4CC(OC)C(OC5CC(OC)C(OC6CC(OC)C(OC7CC(OC)C(O)C(C)O7)C(C)O6)C(C)O5)C(C)O4)CCC32C)C2(O)CCC(C(C)=O)C12C (stereo not drawn) | i
Cc1[nH]c2ccc(Cl)cc2c1CCN(C)C | +
Cc1ccc(NC(=O)N2Cc3ccccc3-n3cccc3C2c2ccccc2C)cc1Cl (stereo not drawn) | i
CCOc1ccc(C2c3cccn3-c3ccccc3CN2C(=O)Nc2cc(Cl)ccc2OC)cc1 (stereo not drawn) | i
COc1ccc(C2c3cccn3-c3ccccc3CN2C(=O)NCc2ccccc2)cc1OC (stereo not drawn) | i
CC(N)Cc1c[nH]c2ccccc12 (stereo not drawn) | i
NC(=O)CI | +
CSc1ccc(C2c3cccn3-c3ccccc3CN2C(=O)NCCC(C)C)cc1 (stereo not drawn) | i
Cc1ccc(CNC(=O)N2Cc3ccccc3-n3cccc3C2c2ccc(C)cc2)cc1 (stereo not drawn) | i
CCC1c2cccn2-c2ccccc2CN1C(=O)Nc1ccc(C)c(Cl)c1 (stereo not drawn) | i
CN(N=O)c1cc(O)ccc1O | +
O=c1ccc2[nH]cc(C3=CCNCC3)c2[nH]1 | +
Cc1cccc(NC(=O)N2Cc3ccccc3-n3cccc3C2c2cccc(C)c2)c1 (stereo not drawn) | i
CCc1ccc(NC(=O)N2Cc3ccccc3-n3cccc3C2c2cccc(C)c2)cc1 (stereo not drawn) | i
CC(=O)O[C@H]1C[C@@H](C)O[C@H]2O[C@@H]3CC4CC[C@@H]5C(CC[C@]6(C)[C@@H](C7=CC(=O)OC7)CC[C@]56O)[C@@]4(C=O)C[C@H]3O[C@]21O (stereo partly drawn) | i
SMILES | Methyltransferases
NNC(=O)c1ccc(O)cc1 | i
CC1=C[C@H]2O[C@@H]3[C@H](O)[C@@H](O)[C@](C)([C@@]2(CO)C[C@@H]1O)[C@]31CO1 | i
CCOC(=O)c1cccc(NC(=O)N2Cc3ccccc3-n3cccc3C2c2ccc(CC)cc2)c1 (stereo not drawn) | i
CCOC(=O)c1ccccc1NC(=O)N1Cc2ccccc2-n2cccc2C1c1cc(F)cc(F)c1 (stereo not drawn) | i
CCOc1ccc(NC(=O)N2Cc3ccccc3-n3cccc3C2CC)cc1 (stereo not drawn) | i
Cc1ccc(C2c3cccn3-c3ccccc3CN2C(=O)Nc2ccc(Br)cc2)cc1 (stereo not drawn) | i
Cc1cccc(C2c3cccn3-c3ccccc3CN2C(=O)NC(C)C)c1 (stereo not drawn) | i
COc1ccccc1NC(=O)N1Cc2ccccc2-n2cccc2C1c1ccc(OC)c(OC)c1 (stereo not drawn) | i
Cc1ccc(NC(=O)N2Cc3ccccc3-n3cccc3C2c2cccs2)cc1 (stereo not drawn) | i
CCCN(CCC)[C@@H]1CCc2cccc(O)c2C1 | i
CNCCc1c[nH]c2ccc(O)cc12 | i
Oc1ccc2c3c1O[C@H]1[C@H](N(CCCl)CCCl)CC[C@@]4(O)[C@@H](C2)N(CC2CC2)CC[C@]314 | i
Cc1ccccc1C1c2cccn2-c2ccccc2CN1C(=O)Nc1ccc(F)cc1 (stereo not drawn) | i
Cc1c(Cl)cccc1NC(=O)N1Cc2ccccc2-n2cccc2C1c1ccc(N(C)C)cc1 (stereo not drawn) | i
COc1ccc(C2c3cccn3-c3ccccc3CN2C(=O)Nc2ccc(F)cc2F)cc1OC (stereo not drawn) | i
COc1ccc(NC(=O)N2Cc3ccccc3-n3cccc3C2c2ccccc2Cl)cc1OC (stereo not drawn) | i
COc1ccc(NC(=O)N2Cc3ccccc3-n3cccc3C2c2cccc(Cl)c2)cc1 (stereo not drawn) | i
O=C(Nc1cccc(Br)c1)N1Cc2ccccc2-n2cccc2C1c1cccs1 (stereo not drawn) | i
Cc1ccccc1NC(=O)N1Cc2ccccc2-n2cccc2C1C (stereo not drawn) | i
Cc1ccc(NC(=O)N2Cc3ccccc3-n3cccc3C2C)cc1F (stereo not drawn) | i
COc1cc(C(=O)O[C@H]2[C@@H]3C=CO[C@@H](O[C@@H]4O[C@H](CO)[C@@H](O)[C@H](O)[C@H]4O)[C@@H]3[C@@]3(CO)O[C@@H]23)ccc1O | +
CC(=O)C1=C(O)[C@@H]2[C@H]3c4c[nH]c5cccc(c45)C[C@H]3C(C)(C)N2C1=O | +
c1ccc2c(N3CCNCC3)cccc2c1 | +
O=C1NC(=O)c2c1c1c3ccccc3[nH]c1c1[nH]c3ccccc3c21 | +
O=C(Nc1ccc(Cl)cc1)N1Cc2ccccc2-n2cccc2C1c1ccccc1 (stereo not drawn) | i
SMILES | Methyltransferases
CSc1ccc(C2c3cccn3-c3ccccc3CN2C(=O)Nc2cc(Cl)ccc2C)cc1 (stereo not drawn) | i
Cc1ccc(NC(=O)N2Cc3ccccc3-n3cccc3C2c2cccs2)c(C)c1 (stereo not drawn) | i
O=C(NCCc1ccccc1)N1Cc2ccccc2-n2cccc2C1c1cc(F)cc(F)c1 (stereo not drawn) | i
Cc1c2ccncc2c(C)c2c1[nH]c1ccccc12 | +
Cc1nccc2c1[nH]c1ccccc12 | i
COc1cc(OC)c(NC(=O)N2Cc3ccccc3-n3cccc3C2c2ccc(F)cc2)cc1Cl (stereo not drawn) | i
O=C(NC1CCCC1)N1Cc2ccccc2-n2cccc2C1c1cccs1 (stereo not drawn) | i
C[C@@H]1[C@H](O)[C@@H](C)/C=C/C=C/CC/C=C/C=C/C=C/C=C/[C@H](O[C@H]2O[C@@H](C)[C@H](O)[C@@H](N)[C@H]2O)C[C@@H]2O[C@](O)(C[C@@H](O)[C@H](O)CC[C@@H](O)C[C@@H](O)C[C@@H](O)CC(=O)O[C@H]1C)C[C@H](O)[C@H]2C(=O)O | i
